# Paper PMC11062922 (Nature Chemical Biology, 2023)
# Read-outs that look alike come from different tables or passages of the source.
# How the values were obtained:
# [1] = tested on: GAK; set-up: species or system human, MV4-11 + K-562 + COLO205 + SK-N-BE2 + OVCAR-8; details: read-out: apparent Kd, compound concentrations: 100 nM and 1000 nM (sheet 'Samples'), n = 1
# [2] = tested on: TTK; set-up: species or system human, MV4-11 + K-562 + COLO205 + SK-N-BE2 + OVCAR-8; details: read-out: apparent Kd, compound concentrations: 100 nM and 1000 nM (sheet 'Samples'), n = 1
# [3] = tested on: FLT3; set-up: species or system human, MV4-11 + K-562 + COLO205 + SK-N-BE2 + OVCAR-8; details: read-out: apparent Kd, n = 1
# [4] = tested on: MYLK3; set-up: species or system human, MV4-11 + K-562 + COLO205 + SK-N-BE2 + OVCAR-8; details: read-out: apparent Kd, compound concentrations: 100 nM and 1000 nM (sheet 'Samples'), n = 1
# [5] = tested on: GRK6; set-up: species or system human, MV4-11 + K-562 + COLO205 + SK-N-BE2 + OVCAR-8; details: read-out: apparent Kd; compound concentrations: 100 nM and 1000 nM (sheet 'Samples'), CATDS: 1; n = 1
# [6] = tested on: GSK3A; set-up: species or system human, MV4-11 + K-562 + COLO205 + SK-N-BE2 + OVCAR-8; details: read-out: apparent Kd; compound concentrations:100 nM and 1000 nM (sheet 'Samples'); n = 1
# [7] = tested on: GSK3B; set-up: species or system human, MV4-11 + K-562 + COLO205 + SK-N-BE2 + OVCAR-8; details: read-out: apparent Kd; compound concentrations: 100 nM and 1000 nM (sheet 'Samples'), CATDS: 0.16764618066406201; n = 1
# [8] = tested on: MAP2K2; set-up: species or system human, MV4-11 + K-562 + COLO205 + SK-N-BE2 + OVCAR-8; details: read-out: apparent Kd; compound concentrations:100 nM and 1000 nM (sheet 'Samples'); n = 1
# [9] = tested on: RIOK2; set-up: species or system human, MV4-11 + K-562 + COLO205 + SK-N-BE2 + OVCAR-8; details: read-out: apparent Kd; compound concentrations:100 nM and 1000 nM (sheet 'Samples'); n = 1
# [10] = tested on: TGFBR2; set-up: species or system human, MV4-11 + K-562 + COLO205 + SK-N-BE2 + OVCAR-8; details: read-out: apparent Kd; compound concentrations:100 nM and 1000 nM (sheet 'Samples'); n = 1
# [11] = tested on: NQO1; set-up: species or system human, MV4-11 + K-562 + COLO205 + SK-N-BE2 + OVCAR-8; details: read-out: apparent Kd; compound concentrations: 100 nM and 1000 nM (sheet 'Samples'), CATDS: 0.42980166948746801; n = 1
# [12] = tested on: NLK; set-up: species or system human, MV4-11 + K-562 + COLO205 + SK-N-BE2 + OVCAR-8; details: read-out: apparent Kd; compound concentrations: 100 nM and 1000 nM (sheet 'Samples'), CATDS: 0.239785961160628; n = 1
# [13] = tested on: RIPK2; set-up: species or system human, MV4-11 + K-562 + COLO205 + SK-N-BE2 + OVCAR-8; details: read-out: apparent Kd; compound concentrations: 100 nM and 1000 nM (sheet 'Samples'), CATDS: 0.40204852474639502; n = 1
# [14] = tested on: FLT4; set-up: species or system human, MV4-11 + K-562 + COLO205 + SK-N-BE2 + OVCAR-8; details: read-out: apparent Kd; compound concentrations: 100 nM and 1000 nM (sheet 'Samples'), CATDS: 0.159173325469706; n = 1
# [15] = tested on: PDGFRB; set-up: species or system human, MV4-11 + K-562 + COLO205 + SK-N-BE2 + OVCAR-8; details: read-out: apparent Kd; compound concentrations: 100 nM and 1000 nM (sheet 'Samples'), CATDS: 0.20817935834978499; n = 1
# [16] = tested on: PIP4K2C; set-up: species or system human, MV4-11 + K-562 + COLO205 + SK-N-BE2 + OVCAR-8; details: read-out: apparent Kd; compound concentrations: 100 nM and 1000 nM (sheet 'Samples'), CATDS: 0.16088368333560399; n = 1
# [17] = biological target: Q6ZSR9 (human, UniProt Q6ZSR9); set-up: species or system MV4-11 + K-562 + COLO205 + SK-N-BE2 + OVCAR-8; details: read-out: apparent Kd; compound concentrations: 100 nM and 1000 nM (sheet 'Samples'), CATDS: 0.15174967066440201; n = 1
# Chain of Q6ZSR9 (Q6ZSR9 whole entry, looked up): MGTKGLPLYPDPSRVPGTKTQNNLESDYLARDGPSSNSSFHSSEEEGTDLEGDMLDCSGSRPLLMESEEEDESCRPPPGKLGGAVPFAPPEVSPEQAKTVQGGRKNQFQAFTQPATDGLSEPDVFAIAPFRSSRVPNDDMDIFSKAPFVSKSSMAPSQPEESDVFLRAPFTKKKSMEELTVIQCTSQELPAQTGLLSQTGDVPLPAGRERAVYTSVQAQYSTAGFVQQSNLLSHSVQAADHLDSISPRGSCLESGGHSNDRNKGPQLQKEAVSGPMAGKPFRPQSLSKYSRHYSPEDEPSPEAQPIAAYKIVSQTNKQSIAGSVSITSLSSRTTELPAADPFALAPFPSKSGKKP
# [18] = tested on: TNIK; set-up: species or system human, MV4-11 + K-562 + COLO205 + SK-N-BE2 + OVCAR-8; details: read-out: apparent Kd; compound concentrations: 100 nM and 1000 nM (sheet 'Samples'), CATDS: 0.21425546336559301; n = 1
compound,measurement,setting,value
COc1cc(N2CCN(C(C)C)CC2)ccc1Nc1nc(Nc2cccc3ncccc23)c2cc[nH]c2n1 [GSK1511931A],potency estimated from few doses,[1]; CATDS: 0.87402661457119502,0.0839 µM
same,potency estimated from few doses,[2]; CATDS: 0.35015598460163,1.08 µM
O=C1Nc2ccccc2/C1=C/Nc1ccc2[nH]c(=O)[nH]c2c1 [GW284408X],potency estimated from few doses,"[3]; compound concentrations: 100 nM and 1000 nM (sheet 'Samples'), CATDS: 0.54453262493036503",0.348 µM
same,potency estimated from few doses,[4]; CATDS: 0.46220060091739101,0.485 µM
Cl.N#Cc1cccc(Nc2ncc(-c3ccccc3)o2)c1 [GW627834A],potency estimated from few doses,"[3]; compound concentrations: 100 nM and 1000 nM (sheet 'Samples'), CATDS: 1",0.344 µM
c1ccc(-c2cnc3nccnn23)cc1 [AH20685XX],potency estimated from few doses,[5],2.06 µM
CC(C)c1ccc(Nc2nccc(-c3cnn4ncccc34)n2)cc1 [GW805758X],potency estimated from few doses,[3]; compound concentrations:100 nM and 1000 nM (sheet 'Samples'),1.17 µM
same,potency estimated from few doses,[6],0.888 µM
same,potency estimated from few doses,[7],1.46 µM
same,potency estimated from few doses,[8],2.02 µM
same,potency estimated from few doses,[9],1.7 µM
same,potency estimated from few doses,[10],2 µM
C#Cc1cccc(Nc2ncnc3ccc(OCCCCNCCS(C)(=O)=O)cc23)c1 [GW680191X],potency estimated from few doses,[1]; CATDS: 0.59760522623710299,0.804 µM
same,potency estimated from few doses,[11],1.58 µM
COc1cc(Nc2ccnc3ccc(C(F)(F)F)cc23)cc(OC)c1OC [GW577382X],potency estimated from few doses,[1]; CATDS: 0.42692129692206698,0.305 µM
same,potency estimated from few doses,[12],1.23 µM
same,potency estimated from few doses,[13],0.34 µM
COc1cc(Nc2ncc(-c3ccccc3)o2)cc(OC)c1OC [GW627512B],potency estimated from few doses,"[3]; compound concentrations: 100 nM and 1000 nM (sheet 'Samples'), CATDS: 0.90210431278154302",0.0202 µM
same,potency estimated from few doses,[14],1.85 µM
same,potency estimated from few doses,[15],0.858 µM
same,potency estimated from few doses,[16],1.79 µM
same,potency estimated from few doses,[17],2.17 µM
O=C1Nc2ccccc2/C1=C/Nc1ccc(-n2cncn2)cc1 [GW301789X],potency estimated from few doses,"[3]; compound concentrations: 100 nM and 1000 nM (sheet 'Samples'), CATDS: 0.22267825375754199",1.37 µM
same,potency estimated from few doses,[4]; CATDS: 0.63148030600185001,0.176 µM
same,potency estimated from few doses,[18],1.52 µM
same,potency estimated from few doses,[2]; CATDS: 0.19017518811714801,2.18 µM
